Hit rate of the full screen: of about 220,000 compounds, about 910 (0.41%) were called active. Shown is part of a subset that was picked to be rich in actives. Potency and affinity values are given separately. Unmarked numbers belong to inactive results.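 The calls were made as follows: active = primary inhibition above the hit cutoff, then over 50% inhibition at one or more dose response concentrations (cut at about 23% in these data, passing the limit was not always enough); inconclusive = conflicting primary data, or primary hits not chosen for dose response; inactive = low primary inhibition, or under 50% at every dose.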
What follows are compounds tested against Aminopeptidase N (Plasmodium falciparum (isolate 3D7)) (UniProt O96935) (assay: P. falciparum M1AAP inhibitors, biochemical, fluorogenic H-Leu-NHMec substrate, 1536-well (AID 1445;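 also: plate controls were DMSO full reaction for no effect and no enzyme background for full effect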)). Conditions: recombinant M1AAP, H-Leu-NHMec fluorogenic kinetic assay; at 30 µM, stronger effect = higher value unless noted.
Chain of Aminopeptidase N (Plasmodium falciparum (isolate 3D7)) (O96935 whole entry, looked up): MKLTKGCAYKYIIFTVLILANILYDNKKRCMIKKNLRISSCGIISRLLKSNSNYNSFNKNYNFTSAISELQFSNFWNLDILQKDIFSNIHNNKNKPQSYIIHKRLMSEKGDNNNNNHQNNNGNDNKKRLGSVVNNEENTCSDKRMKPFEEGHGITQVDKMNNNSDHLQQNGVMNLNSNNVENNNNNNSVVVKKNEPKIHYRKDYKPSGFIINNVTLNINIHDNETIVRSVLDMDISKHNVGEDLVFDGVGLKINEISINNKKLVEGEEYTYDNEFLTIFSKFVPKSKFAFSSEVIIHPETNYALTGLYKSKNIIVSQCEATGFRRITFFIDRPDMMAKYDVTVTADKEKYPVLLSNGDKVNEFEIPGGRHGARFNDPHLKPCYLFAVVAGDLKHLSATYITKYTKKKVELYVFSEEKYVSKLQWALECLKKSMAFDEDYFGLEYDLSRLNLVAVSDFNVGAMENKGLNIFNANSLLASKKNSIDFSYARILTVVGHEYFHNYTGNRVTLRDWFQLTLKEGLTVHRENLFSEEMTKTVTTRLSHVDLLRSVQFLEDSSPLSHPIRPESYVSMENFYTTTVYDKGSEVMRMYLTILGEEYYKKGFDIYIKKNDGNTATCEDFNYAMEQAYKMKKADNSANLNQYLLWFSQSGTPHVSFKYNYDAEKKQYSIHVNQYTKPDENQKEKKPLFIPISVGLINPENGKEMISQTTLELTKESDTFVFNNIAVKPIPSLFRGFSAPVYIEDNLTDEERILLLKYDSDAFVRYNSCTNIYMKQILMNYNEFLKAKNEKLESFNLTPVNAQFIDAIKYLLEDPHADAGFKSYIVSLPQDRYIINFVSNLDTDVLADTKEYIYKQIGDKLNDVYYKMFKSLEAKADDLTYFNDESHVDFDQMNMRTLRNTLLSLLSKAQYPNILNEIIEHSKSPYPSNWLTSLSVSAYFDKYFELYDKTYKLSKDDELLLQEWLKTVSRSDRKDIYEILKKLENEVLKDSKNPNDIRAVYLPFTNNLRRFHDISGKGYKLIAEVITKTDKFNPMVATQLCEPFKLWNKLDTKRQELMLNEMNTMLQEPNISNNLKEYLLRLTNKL

Structure (SMILES)	inhibition
CCOC(=O)C1CCN(C(=O)COc2ccc(N(C)S(=O)(=O)c3ccc(OCC)cc3)cc2)CC1	-2.18%
O=Cc1ccc(-c2ccc(F)cc2)o1	12.4%
CCn1cc(CNC(=O)CSc2nc(-c3ccc(OC)c(OC)c3)cc(C(F)(F)F)n2)c(C)n1	8.78%
O=c1c2ccccc2nnn1Cc1ccccc1Cl	-2.79%
O=C(O)CSc1cc(C(=O)c2cc(F)ccc2O)cn2c(=O)c3c(-c4ccccc4)csc3nc12	21.3%
COc1ccccc1NC(=S)N1CCCC1	8.78%
CS(=O)(=O)N1CCC(C(=O)Nc2cccc(Cl)c2)CC1	-2.4%
COc1cc(/C=C2\SC(=Nc3ccccc3)N(CCc3c[nH]c4ccccc34)C2=O)ccc1OC(C)C(=O)O (stereo unspecified)	16.3%
CCOC(=O)c1c(C)oc2ccc(OC(=O)N3CCOCC3)cc12	3.42%
Cc1ccc(C(=O)C2=C(O)C(=O)N(Cc3ccccc3)C2c2cccnc2)o1 (stereo unspecified)	15.2%
COc1ccc(/C=C/C(=O)NC(=S)Nc2ccc(N3CCN(C(C)=O)CC3)cc2)cc1	6.43%
O=C(CCn1nnc2ccccc2c1=O)N[C@@H](Cc1c[nH]c2ccccc12)C(=O)O	9%
O=C(O)CC/C(=C\c1cccc(NC(=O)c2ccccc2Cl)c1)c1nc2ccccc2s1	18%
O=S(=O)(Nc1ncnc2sc3c(c12)CCC3)c1ccc(Cl)s1	20%
COc1cccc(/C=C2\SC(N)=NC2=O)c1OS(=O)(=O)c1ccccc1	12.7%
COc1ccc(NC(=S)NNc2ccc([N+](=O)[O-])cc2S(=O)(=O)Nc2ccc(C)cc2C)cc1	5.53%
CCCCC(CC)CNC(=O)c1cccs1 (stereo unspecified)	-3.27%
COc1ccccc1NC(=O)CSc1nnc(-c2ccoc2C)n1CCc1ccccc1	24.7% (active)
Nc1cc(-c2ccccc2)nn1Cc1ccccc1	34.3%
N#CC(C#N)=C1C=CC=CN1/C(=C\c1ccco1)C(=O)c1ccc(Cl)cc1	17.2%
CCN1CCN(Cc2oc(CO)cc(=O)c2O)CC1	0.53%
Cc1[nH]n(-c2cccc(Cl)c2)c(=O)c1-c1ccc(Cl)cc1	27.2% (active)
CCOC(=O)c1cc(-c2cc3ccccc3o2)nc2c1c(=O)[nH]c(=O)n2CCOC	6.31%
COc1cc(/C=C2\SC(N)=NC2=O)ccc1OCC(=O)Nc1ccc(C)cc1	10%

Structure (SMILES)	inhibition
CCN1CCN(C(=O)CSCc2nc(-c3ccc(OC)c(OC)c3)oc2C)CC1	1.5%
CC(=O)N1CCN(C(=O)COc2ccc(Br)cc2)CC1	1.6%
CS(=O)(=O)NN1C(=O)c2ccccc2NC12CCCC2	6.27%
Cc1cc2ccccc2nc1SCC(=O)N1CCCC1	11.8%
O=c1nc(/C=C/c2ccc(-c3ccc(F)cc3)o2)cc(C(F)(F)F)[nH]1	27.6% (active)
N=C1/C(=C\c2ccc(-c3cccc(Cl)c3)o2)C(=O)N=C2SC=C(c3ccccc3)N12	15.9%
COc1ccc(N=C2NC(=O)/C(=C\c3ccco3)S2)cc1	6.07%
O=CN1CCN(C(=O)COc2ccc(Cl)cc2Br)CC1	1.29%
O=[N+]([O-])c1cccc(S(=O)(=O)NCCc2cn3ccccc3n2)c1	-0.31%
CCOC(=O)c1sc2nc3c(SCC(=O)O)cc(C(=O)c4ccccc4O)cn3c(=O)c2c1C	9.02%
C/C(=N/N1CCN(c2ccccn2)CC1)c1ccc([N+](=O)[O-])cc1	-1.3%
O=C1/C(=C/c2ccc(O)c([N+](=O)[O-])c2)SC(=S)N1Cc1ccccc1	10.2%
CC(C)CNc1nc(S(=O)(=O)c2ccccc2)c(Cl)s1	-9.9%
CCc1nnc(SCC(=O)N2CCCc3ccccc32)nc1CC	0.48%
CC(C)Sc1nc2c(c(=O)n1C)SC(C)C2 (stereo unspecified)	11.9%
O=c1c2ccccc2nc(SCc2cn3ccsc3n2)n1-c1ccc(F)cc1	-8.24%
COc1ccc(NC(=O)CSc2nnc(-c3ccccc3C)n2N)cc1	3.11%
O=C(O)c1cc(-c2ccc(/C=C3\NC(=O)N(c4ccccc4)C3=O)o2)ccc1Cl	18.7%
CCCS(=O)(=O)N1CCC(C(=O)c2cccc(C(F)(F)F)c2)CC1	23.4% (active)
C=CCOc1ccc(C2c3c(oc4ccccc4c3=O)C(=O)N2CCCN2CCOCC2)cc1 (stereo unspecified)	24.2% (active)
O=C1CCCN1CCC1CCCCN1Cc1nc(-c2cnccn2)no1 (stereo unspecified)	-4.06%
Cc1ccc2nc(N3C(=O)C(O)=C(C(=O)c4cc5ccccc5o4)C3c3cccs3)sc2c1 (stereo unspecified)	10.6%
Cc1ccc(NC(=O)NCc2ccc3c(c2)OCO3)cc1C	0.33%
O=C(O)CCC(=O)N1N=C(c2ccco2)CC1c1cccs1 (stereo unspecified)	-6.29%

Structure (SMILES)	inhibition
CN(C)S(=O)(=O)c1ccc(C(=O)OCCn2cnc3c2c(=O)n(C)c(=O)n3C)cc1	-2.31%
COc1ccc(N=CC2=C(O)CC(C)(C)CC2=O)cc1	13.6%
Cc1cccc(NC(=O)CC2SC(=O)N(c3ccccc3)C2=O)c1 (stereo unspecified)	0.32%
CN(Cc1cnccn1)Cc1c(C(=O)N2CCc3ccccc3C2)nc2ccc(Cl)cn12	1.48%
CCCOC(=O)Nc1nc2ccccc2o1	-8.89%
CCC(=O)Oc1ccc2c(C)cc(=O)oc2c1C(=O)CC	1.59%
O=C(NCc1ccccc1Cl)c1ccc(CSc2nc3ccncc3[nH]2)cc1	1.57%
CCCOc1ccc(C(=O)Nc2ccc(S(=O)(=O)Nc3onc(C)c3C)cc2)cc1	-1.24%
C=CCn1c(COc2ccc(Cl)cc2)nnc1SCC(=O)N/N=C/c1cccc(O)c1	6.07%
Cc1ccc(OCC(=O)NNC(=O)C(=O)NC(C)(C)C)cc1	13.2%
CCOC(=O)NC(=O)/C(C=Nc1ccc(Cl)cc1)=C(\C)O	10.5%
Cc1c(N2C(=O)C(=O)/C(=C(/O)c3ccccc3)C2c2ccc(F)cc2)c(=O)n(-c2ccccc2)n1C (stereo unspecified)	5.61%
C=CCN(CC=C)S(=O)(=O)c1ccc(NC(=S)NC(=O)/C=C/c2ccccc2)cc1	9.4%
Cc1c(C)c2cc(Cl)c(O)c(CN(C)C)c2oc1=O	14.8%
Cc1ccc(C(NC(=O)N2CCN(C)CC2)C(Cl)Cl)cc1F (stereo unspecified)	0.01%
CCOP(=O)(OCC)c1nc(-c2cccc3ccccc23)oc1N1CCCCC1	15.6%
O=C(Nc1cccc(C(F)(F)F)c1)c1ccc2nc(-c3ccco3)c(-c3ccco3)nc2c1	23.9% (active)
Cc1cnc(NC(=O)c2sc3ccccc3c2Cl)s1	5.85%
COc1ccc(CCNC(=O)[C@@H](NC(N)=O)C(C)C)cc1	1.11%
Cc1cc2oc(=O)cc(CN3CCOCC3)c2cc1C	11.2%
O=C(CCCO)CCCCCCCCC[C@H]1N[C@H](CO)[C@@H](O)[C@@H]1O	7.45%
Cc1ccc(-n2c(C)nc3c(cnn3-c3ccc(C)c(C)c3)c2=O)cc1C	2.27%
C=CCNC(=O)c1ccc([N+](=O)[O-])c(Cl)c1	1.78%
O=C(CN1CCCN(S(=O)(=O)c2ccc(F)cc2)CC1)Nc1ccccc1Br	7.31%

Structure (SMILES)	inhibition
COC(=O)c1ccc(NC(=O)C2CC2)o1	-0.61%
CCN1C(=O)/C(=C2\SC(=S)N(CCCOC)C2=O)c2ccccc21	0.63%
Cc1cnc(C(=O)Nc2nc(-c3ccccc3)cs2)cn1	7.19%
O=C(N/N=C/c1cccnc1)c1ccccc1OCc1ccc(Cl)cc1	-4.49%
COc1ccc(OC)c(CN2CCC(C(=O)N(C)CCc3ccc(OC)c(OC)c3)CC2)c1	6.02%
O=C(CCCCl)OCc1cn(-c2ccc(Cl)cc2)nn1	8.74%
O=S(=O)(Nc1nc2ccc(S(=O)(=O)N3CCCC3)cc2s1)c1ccc(F)cc1	17.8%
Clc1cnc(N/N=C/c2cccs2)c(Cl)c1	4.04%
CCc1ccc(N2CC(C(=O)Nc3cc(C)ccc3F)CC2=O)cc1 (stereo unspecified)	1.79%
O=C(NN1C(=O)c2ccccc2NC1c1ccco1)c1ccc([N+](=O)[O-])cc1 (stereo unspecified)	8.9%
O=C(N/N=C/c1cc(Br)cc(Br)c1O)c1ccncc1	36.7%
O=c1c2ccccc2nc(-c2ccc(Cl)c(Cl)c2)n1O	0.17%
COc1ccc(C2CC(c3ccccc3)=NN2c2ccc(S(N)(=O)=O)cc2)cc1OC (stereo unspecified)	19.9%
CCCc1cc(=O)oc2c(C)c3occ(C)c3cc12	-0.02%
COc1ccc(/C=C2\SC(=S)N(C(Cc3ccccc3)C(=O)O)C2=O)cc1 (stereo unspecified)	4.89%
CC1=CC2=NC(=O)/C(=C/c3coc4ccc(Cl)cc4c3=O)C(=N)N2O1	7.94%
CCCCCCC(=O)N(O)C1CC(=O)N(c2ccc(C)cc2)C1=O (stereo unspecified)	35.5%
COc1cc(/C=C2\SC(c3ccc(C)cc3)=NC2=O)ccc1O	9.74%
CSC(=NC#N)N1CCN(c2ccc([N+](=O)[O-])cc2)CC1	8.93%
CCc1ccc2nc(N3C(=O)C(O)=C(C(=O)c4ccco4)C3c3cccs3)sc2c1 (stereo unspecified)	14.9%
O=C(Cn1cncn1)N/N=C/c1ccncc1	-2.16%
CCOc1ccc(C(=O)N[C@H](C(=O)Nc2ccc(OC)c(S(=O)(=O)N3CCOCC3)c2)C(C)C)cc1	2.14%
Cc1ccc(C(=O)Nc2c(-c3cccs3)c(=O)c3ccccc3n2C)cc1	5.78%
O=C(/C=C/c1ccc(S(=O)(=O)N2CCOCC2)cc1)NCc1ccc(Cl)cc1	-0.73%
